# Experimental data as given in PubChem BioAssay AID1476 (National Center for Advancing Translational Sciences (NCATS), 2009).
# About 4,500 (2.2%) of roughly 200,000 compounds were called active. Roughly 12% stayed inconclusive and do not appear here. Calls follow the shape of the dose curve; as a rule, active = well fitted inhibition curve with a large enough effect; inconclusive = small, poorly fitted or top-dose-only effect, or effect the other way; inactive = flat fitted curve, though single readings scatter. What follows is part of a selection rich in actives, with near analogues and random picks from the rest.
# Target: Cruzipain (Trypanosoma cruzi) (UniProt P25779)
# Sequence (P25779 123-467 limits assumed): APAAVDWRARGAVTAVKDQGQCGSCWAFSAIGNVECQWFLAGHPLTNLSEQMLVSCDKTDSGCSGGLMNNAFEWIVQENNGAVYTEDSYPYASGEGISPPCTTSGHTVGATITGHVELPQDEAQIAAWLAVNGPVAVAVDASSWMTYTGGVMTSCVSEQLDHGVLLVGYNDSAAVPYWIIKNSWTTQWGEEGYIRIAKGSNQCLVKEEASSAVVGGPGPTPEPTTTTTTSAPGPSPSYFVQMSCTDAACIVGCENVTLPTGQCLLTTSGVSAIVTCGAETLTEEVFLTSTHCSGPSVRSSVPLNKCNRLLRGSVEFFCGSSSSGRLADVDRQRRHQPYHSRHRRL
# Assay: qHTS Assay for Promiscuous and Specific Inhibitors of Cruzain (without detergent); also: nearly all actives have a fitted effect of over 40% in size;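 as to max response, negative = inhibition: plate controls were enzyme without inhibitor for no effect and buffer without enzyme for full effect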
# Settings: purified cruzain, Z-FR-AMC fluorescence, no detergent
# In short: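 Detergent-free condition (0.00005% Triton X-100) in acetate buffer pH 5.5 with DTT. 1.5 nM enzyme and compound were pre-mixed 15 min, then 2 uM Z-FR-AMC substrate added; reaction progress from fluorescence change between first and third reads (60 s).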
# Potency is read from the fitted curve at half-maximal effect.
SMILES,"max response, negative = inhibition",Potency
CN1c2ccc(Cl)cc2-c2nc(SCC(=O)Nc3cc(F)ccc3F)ncc2S1(=O)=O,,12.6 µM (active)
CC(=O)COc1ccc2c(-c3ccccc3)cc(=O)oc2c1,2.99% (inactive),
O=C(NCCc1ccccc1)/C(=C\c1ccc([N+](=O)[O-])cc1)NC(=O)c1ccccc1,-28.6% (inactive),
O=C(/C=C/c1ccccc1)Nc1nnc(SCC(=O)c2ccc3ccccc3c2)s1,,6.31 µM (active)
Cc1ccccc1-c1nc(SCC(=O)N(C)c2ccccc2)c2c(=O)n(C)c(=O)n(C)c2n1,8.08% (inactive),
CC(C)Nc1nc(N(c2ccccc2)c2ccccc2)nc(-n2ccnc2)n1,11.1% (inactive),
CCOC(=O)C1CCN(c2ncnc3c2c(-c2ccccc2)cn3-c2cccc(C)c2)CC1,9.85% (inactive),
CCNc1ncc2ncc(=O)n(CCc3ccccc3)c2n1,5.65% (inactive),
Nc1nc(SCc2ccccc2Cl)n[nH]1,3.93% (inactive),
COc1ccc(CNC(=O)CCc2c(C)nn(-c3ccc(N4CCCC4)nn3)c2C)cc1,3.65% (inactive),
Cc1cccc(NC(=O)CSc2nc3c([nH]c4ccccc43)c(=O)n2-c2cc(C)cc(C)c2)c1,-19.8% (inactive),
N#C/C(=C(/O)Cc1cccc2ccccc12)c1nc2ccccc2s1,,12.6 µM (active)
CCOC(=O)c1ccc(NC(=O)CC2C(=O)N(c3cccc(OC)c3)C(=O)N2C2CCCCC2)cc1 (centres undefined),-1.66% (inactive),
COc1ccc(Cl)cc1NC(=O)CCn1c(=O)c2cccn2c2ccccc21,26.4% (inactive),
Cc1cccc(-n2ncc(C(=O)N3CCN(c4ccc(Cl)cc4)CC3)c2C2CCN(C(=O)OC(C)(C)C)CC2)c1,-21.4% (inactive),
CCn1c(=N)c(S(=O)(=O)c2ccc(F)cc2)cc2c(=O)n3ccccc3nc21,,20 µM (active)
N#Cc1c(NC(=O)CSc2nc3ccccc3c(=O)n2Cc2ccco2)sc2c1CCCC2,,10 µM (active)
Cc1ccc(N2CC(C(=O)Nc3ccc(N(C)C)cc3)CC2=O)cc1Cl (centres undefined),-3.38% (inactive),
O=C1OC(/C=C/c2ccccc2)=NC/1=C/c1ccco1,,3.16 µM (active)
CC(C)=C(NC(=O)c1ccco1)C(=O)NCCc1nc2ccccc2[nH]1,-27.9% (inactive),

SMILES,"max response, negative = inhibition",Potency
CCOC(=O)C1=C(O)CSC1=Nc1cccc(Cl)c1,-9.26% (inactive),
Cc1ccsc1C(=O)OCC(=O)c1cc2ccccc2o1,2.71% (inactive),
COc1ccc(-c2nnc(SCc3cccnc3)o2)cc1,15.4% (inactive),
Cc1cccc(Cn2c(=O)n(CCC(=O)NCCc3ccc(Cl)cc3)c(=O)c3sccc32)c1,0.837% (inactive),
O=C(Cn1c(=O)nc(-c2ccccc2)c2cc(Cl)ccc21)NCc1ccc(Cl)cc1,-1.57% (inactive),
CCOC(=O)c1c(NC(=O)c2cccs2)sc(C)c1C,6.07% (inactive),
CN(C(=O)CSc1nc(C2CC2)nc2ccccc12)c1nc(-c2ccccc2)cs1,,3.16 µM (active)
CCOC(=O)c1c(NC(=S)Nc2ccccc2C)sc2c1CCC2,-25.8% (inactive),
Cc1nc2cnc(Nc3ccccc3)nc2n(Cc2ccc(F)cc2)c1=O,-10.9% (inactive),
COc1ccccc1-c1nnc(C2CCN(C(=O)c3ccc(Cl)cc3)CC2)o1,-7.8% (inactive),
COc1cc(CNCCSc2nnnn2C)ccc1OCc1ccc(Cl)cc1Cl,8.01% (inactive),
Cc1ccc(Nc2nnc(SCc3ccccc3)s2)cc1,-12.9% (inactive),
CCC(=O)Nc1ccc2nc(SCC(=O)N3CCc4ccccc43)sc2c1,26.9% (inactive),
N#Cc1nc(N)nc(N(c2ccccc2)c2ccccc2)n1,,1.58 µM (active)
O=C(CCc1nc2ccccc2c(=O)[nH]1)OCC(=O)c1cccc(Cl)c1,-3.88% (inactive),
O=C(Nc1cccc(Cl)c1)c1csnn1,-5.33% (inactive),
CCOC(=O)c1cc2c(=O)n3ccccc3nc2n(Cc2ccco2)c1=NC(=O)c1ccc(F)cc1,-18.9% (inactive),
CCOc1ccc(/C=N/NC(N)=S)cc1,-8.04% (inactive),
COc1cc(CN(CC2CCCO2)C(=O)c2ccccc2F)cc(OC)c1OC (centres undefined),17.1% (inactive),
COc1ccc(C)cc1NC(=O)C(OC(=O)c1cccc(S(=O)(=O)N(C)c2ccccc2)c1)c1ccccc1 (centres undefined),,7.94 µM (active)

SMILES,"max response, negative = inhibition",Potency
COc1cccc(NC(=O)c2ccc(Cn3cc([N+](=O)[O-])cn3)o2)c1,3.2% (inactive),
COc1ccc(C(=O)Nc2ccc(-n3nncc3-c3ccccc3)cc2)cc1OC,25.3% (inactive),
CC(C)c1cc(C(N)=O)c(NC(=O)c2cccc(COc3ccc(Br)cc3)c2)s1,,5.01 µM (active)
COc1ccc(CN2CCn3ncc(C(=O)Nc4ccc(Cl)cc4Cl)c3C2=O)cc1,,5.01 µM (active)
COc1ccc(C)cc1NC(=O)C(Sc1ccccc1)c1ccccc1 (centres undefined),-12.8% (inactive),
Cc1ccc(C)c(NC(=O)CSC2=Nc3ccccc3N=C(c3ccc(F)cc3)C2)c1,1.61% (inactive),
C=C(C)COc1ccc(-c2n[nH]c(C)c2-c2ccccc2)c(O)c1,-10.5% (inactive),
O=C(NCC1CCCO1)/C(=C\c1ccco1)NC(=O)c1ccccc1 (centres undefined),-0.97% (inactive),
CC1=CC(=C(C#N)c2nc3ccccc3s2)C=C(C)N1c1ccc(F)cc1F,,31.6 µM (active)
Cc1ccc(CNC(=O)c2c(O)nc3c(C)cccn3c2=O)cc1,-9.77% (inactive),
Cc1ccc(CN2COc3cc(C)c4c(oc(=O)c5ccccc54)c3C2)cc1,-21.8% (inactive),
O=C(CCn1c(=S)[nH]c2ccccc2c1=O)NCCCN1CCCC1=O,7.76% (inactive),
CC(C)(C)c1ccc(C(=O)NCC(=O)OCN2C(=O)c3ccccc3C2=O)cc1,8.73% (inactive),
COc1ccc(N2CCN(C3=NS(=O)(=O)C(c4cccc(Br)c4)=C3C)CC2)cc1,-1.42% (inactive),
COc1cc2c(cc1OC)C(COc1ccc(F)cc1)N(C(=O)c1ccccc1F)CC2 (centres undefined),28.1% (inactive),
COc1ccc(CCNC(=O)CCCCn2c(=O)c3ccccc3n(Cc3ccccc3)c2=O)cc1OC,-0.815% (inactive),
O=S(=O)(c1ccc(Cl)cc1)c1nnn2c1nc(NC1CCCC1)c1sccc12,1.8% (inactive),
CCN(CC)CCNC(=O)c1cc2c(=O)oc3ccc(C)cc3c2s1,-5.21% (inactive),
CCOC(=O)N1CCN(C(=O)c2cc3c(ccc4ccccc43)oc2=O)CC1,-18.3% (inactive),
